Assay outcomes from PubChem.
mIDH1 inhibitor – inhibitors of human mutant IDH1 R132H; O75874; IDH1-R132H enzyme, NADPH consumption, diaphorase/resazurin fluorescence; Potency, µM (titrated, usually from 76.6 µM), for inactives: at the top dose activity change, negative = inhibition, usual class: inhibitors; 390,000 compounds, 0.093% hits; AID 602179; further: on the % scale 0 is the no-effect control and ±100 the full control effect; nearly all actives have a fitted effect of over 65% in size
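IDH1-R132H (0.5 ug/mL dispensed) in pH 7.5 Tris buffer was preincubated 30 min with compound, then given a substrate mix of 0.016 mM NADPH and 2 mM alpha-KG for 80 min at room temperature; remaining NADPH was read by diaphorase/resazurin fluorescence.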
TrxR1 inh – inhibitors of rat thioredoxin reductase 1; Potency, µM (top dose mostly 114 µM), without a hit: top-dose activity change, negative = inhibition, actives largely listed as inhibitors; O89049; 390,000 compounds, 1% hits; recombinant rTrxR1, NADPH fluorescence consumption, selenite substrate; further: on the % scale 0 is the no-effect control and ±100 the full control effect; nearly all actives have a fitted effect of over 65% in size
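Rat TrxR1 (90 nM in the dispensed reagent) was pre-reduced with 400 uM NADPH for 5 min at room temperature, then incubated with compound for 15 min. After 400 uM selenite was added, NADPH fluorescence (Ex 340/Em 450 nm) was followed for 8 min.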
HEK293 tox – cytotoxicity in counter-screen for GLP-1R inverse agonists. AID 624418. 410,000 compounds, 0.13% hits. HEK293 cAMP-luciferase reporter cells, luminescence, 24 h. Potency, µM (highest dose often 38.3 µM), inactives show top-dose activity change, negative = inhibition, most hits filed as inhibitors;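 further: loss of luciferase light is scored as toxicity; on the % scale 0 is the no-effect control and ±100 the full control effect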
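Seeding density was 200 cells/uL; after overnight-length (12 h) culture, 23 nL compounds went on for 24 h at 37 °C. Readout used a luciferase detection reagent, luminescence taken after 12 min at room temperature.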
GLP-1R inv ag – inverse agonists of human GLP-1 receptor; P43220; HEK293 GLP-1R CRE-luciferase, luminescence, 24 h; GLP-1R form is constitutively active; Potency, µM (doses to about 38.3 µM), for the others: at the top dose activity change, negative = inhibition, hits mostly inhibitors; 410,000 compounds, 1.6% hits; further: on the % scale 0 is the no-effect control and ±100 the full control effect; nearly all actives have a fitted effect of over 55% in size
Target sequence (P43220 whole entry, looked up): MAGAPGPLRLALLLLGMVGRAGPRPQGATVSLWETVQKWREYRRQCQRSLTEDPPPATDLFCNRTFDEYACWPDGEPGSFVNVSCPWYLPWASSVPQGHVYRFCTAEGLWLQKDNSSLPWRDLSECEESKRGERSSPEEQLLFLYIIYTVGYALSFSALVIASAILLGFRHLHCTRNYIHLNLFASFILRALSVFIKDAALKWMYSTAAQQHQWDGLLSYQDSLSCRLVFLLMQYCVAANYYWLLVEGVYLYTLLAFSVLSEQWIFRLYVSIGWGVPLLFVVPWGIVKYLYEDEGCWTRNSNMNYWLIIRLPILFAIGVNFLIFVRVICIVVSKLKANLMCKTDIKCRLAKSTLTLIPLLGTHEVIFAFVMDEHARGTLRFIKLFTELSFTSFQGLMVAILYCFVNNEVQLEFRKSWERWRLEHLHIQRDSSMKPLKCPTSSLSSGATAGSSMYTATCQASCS
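Using stably transfected HEK293 (constitutively active GLP-1R, cAMP-luciferase reporter), compounds were incubated 24 hr and luciferase measured by luminescence.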
TrxR1 substrate – is turned over as a substrate by rat TrxR1. purified TrxR1 substrate turnover, NADPH consumption readout. Potency, µM (series often up to 114 µM), for the others: at the top dose activity change, negative = substrate turnover. 390,000 compounds, 0.01% hits; further: on the % scale 0 is the no-effect control and ±100 the full control effect; nearly all actives have a fitted effect of over 50% in size
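Rat TrxR1, dispensed at 90 nM, was prereduced with 400 uM NADPH (final) for 5 min at ~22 deg C, then incubated with compound 15 min before 400 uM selenite. A first-read NADPH fluorescence drop versus no-compound background flagged substrates.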
GLP1R ag – agonists of human GLP-1 receptor; HEK293 GLP-1R CRE-luciferase, luminescence, 4-6 h; cells express a hypersensitive GLP-1R form; 380,000 compounds, 0.007% hits; P43220; AID 624172; Potency, µM (series often up to 45.6 µM), without a hit: at the top dose activation, actives largely listed as activators; further: % of control where 0% means no effect
The depositor's hits bear a star; ? = inconclusive; . = no result given; [ ] = remark or other dose. Shown are actives, neighbours in structure and some others; about 2.7% of the full set was active somewhere. The call rests on the fitted dose curve; in most records, active means well fitted curve in the direction sought with a large enough effect; inconclusive means small, poorly fitted or top-dose-only effect, or another doubt; inactive means no such curve, though single readings can be large; an effect the other way counts as inactive or inconclusive. Potency means the concentration at half of the fitted maximal effect.

SMILES	mIDH1 inhibitor	TrxR1 inh	HEK293 tox	GLP-1R inv ag	TrxR1 substrate	GLP1R ag
O=C(CN1CCN(Cc2ccc3c(c2)OCO3)CC1)N1CCc2[nH]c3ccc(F)cc3c2C1	5%	-10%	-18%	8.9µM*	-4%	-5%
Cc1cc(/C=N/Nc2ncnc(N)c2[N+](=O)[O-])c(C)n1-c1ccccc1	0%	?	?	2.2µM*	1%	-6%
COc1cc2ccccc2cc1C(=O)Nc1ccc2oc(-c3ccc(Cl)cc3)nc2c1	6%	9%	6%	13%	20%	.
Cc1ccc(C(=O)CCNc2ccc(F)c(Cl)c2)o1	5%	56µM*	2%	?	-3%	-2%
O=C(c1cc2cc(Cl)ccc2[nH]1)N1CCN(Cc2ccc3c(c2)OCO3)CC1	2%	-1%	-17%	11µM*	-1%	-3%
Cc1ccc(-c2nn(-c3cccc(F)c3)cc2CN2CCN(c3ccccn3)CC2)o1	0%	?	5%	10µM*	-2%	-1%
CNCc1cc(Br)c(OCC(=O)Nc2ccccc2OC)c(OC)c1	16%	8%	8%	?	5%	25%
c1coc(-c2ncc[nH]2)c1	-1%	-12%[57.1 µM]	11%	3%	-11%	0%
Cc1cc(C)c(OCCOCCN2CCNCC2)c(C)c1	8%	2%	1%	10µM*	2%	1%
COc1ccccc1NC(=O)c1cc2cc(Br)ccc2cc1O	3%	-6%	17%	6.3µM*	-10%	-4%
Cc1ccc(/C=N/NC(=O)c2ccc(N(C)S(=O)(=O)c3ccccc3)cc2)cc1	1%	-7%	-18%	10µM*	-12%	9%
Cc1ccccc1NC(=O)CSc1nc2c(oc3ccccc32)c(=O)n1Cc1ccco1	-10%	16%	1%	6%	-2%	.
CCn1c2ccccc2c2cc(NC(=O)COc3cc(C)ccc3C)ccc21	13%	10%	0%	9%	4%	.
CCN(c1ccccc1)S(=O)(=O)c1ccc(NC(=O)c2nc(S(C)(=O)=O)ncc2Cl)cc1	0%	0.4µM*	?	?	-3%	-7%
Cc1cccc2cc3c(nc12)SC(=NCC1CCCO1)N(Cc1ccco1)C3 (stereo unspecified)	-4%	3.5µM*	?	?	100%	-18%
CCc1ccccc1NC(=O)N1CCC(CN2CCc3ccccc3C2)CC1	12%	2%	2%	-16%	5%	.
CC(Oc1ccccc1)C(=O)N1CCN(Cc2cc(=O)n3nc(-c4ccccc4Cl)sc3n2)CC1 (stereo unspecified)	-4%	-4%[57.1 µM]	3%	11%	-3%[57.1 µM]	.
CCOc1ccc(NC(=S)N2CCCN(Cc3cccc(Cl)c3)C2)cc1	5%	16%	7%	?	2%	16%
O=C(CSc1nnc(Cc2cccs2)n1Cc1ccco1)Nc1cc(Cl)cc(Cl)c1	5%	?	-24%	-92%	-2%	-1%
O=C1c2sc3nc4c(c(=O)n3c2C(=O)N1c1ccccc1)CCC4	2%	?	-4%	-2%	12%	-1%
Cc1ccccc1C(=O)Nc1nc(-c2nnn(-c3ccc(C(C)C)cc3)c2C)ns1	-4%	7%[57.1 µM]	1%	-42%	1%[57.1 µM]	.
CC1(C)Cc2c(sc(NC(=O)COc3ccc(Cl)cc3)c2C#N)C(C)(C)N1	7%	29%	0%	5.6µM*	8%	17%
COc1ccc(/C=C2\CC/C(=C\c3ccc(OC)c(OC)c3)C2=O)cc1OC	-12%	-20%	24%	1%	?	2%
O=c1c2[nH]c3ccccc3c2nc2n1CCS2	0%	31%[57.1 µM]	-3%	83%	-1%[57.1 µM]	1%
CCOc1ccc(N2CC(NC(=O)C(=O)c3c[nH]c4ccccc34)CC2=O)cc1 (stereo unspecified)	-8%	-3%[57.1 µM]	-6%	-28%	-9%[57.1 µM]	.
SMILES	mIDH1 inhibitor	TrxR1 inh	HEK293 tox	GLP-1R inv ag	TrxR1 substrate	GLP1R ag
Cc1ccc(S(=O)(=O)NC2c3cccc4cccc(c34)C2Sc2nc(C)cc(C)n2)cc1 (stereo unspecified)	-1%	7%	16%	7.1µM*	2%	2%
Cc1ccc(S(=O)(=O)Cc2cc(F)c([N+](=O)[O-])cc2[N+](=O)[O-])cc1	0%	18µM*	?	?	-1%	0%
CN(Cc1cccc2ccccc12)C(=O)c1cc(COc2c(F)cccc2F)on1	6%	16%[57.1 µM]	-18%	10µM*	-3%[57.1 µM]	10%
Cc1cc(C)c2c(=O)cc(CSc3nnc(-c4ccccc4)n3C)[nH]c2c1	1%	-15%[57.1 µM]	-12%	3%	-7%[57.1 µM]	.
CCN1C(=O)[C@H]2[C@@H](c3ccc(-c4ccc(F)cc4)cc3)N3CCCC[C@@]3(C(=O)OC)[C@H]2C1=O	6%	10%[57.1 µM]	8%	5.6µM*	3%[57.1 µM]	-6%
Cc1ccccc1N1CCN(C(=O)C2CCCCC2)CC1	2%	6%[57.1 µM]	20%	?	4%[57.1 µM]	6%
O=C1[C@H]2[C@@H](c3ccc(C(F)(F)F)cc3)N[C@]3(CCCN(Cc4ccccc4)C3=O)[C@H]2C(=O)N1Cc1ccccc1	-2%	.	0%	11µM*	.	-6%
CCCNc1nc(-c2ccccc2)c(C(=O)OCC)cc1C#N	13%	37%	-14%	?	50%	21%
Cc1cccc(C2c3[nH]c4ccccc4c3CCN2C(=O)c2noc3c2CCCC3)n1 (stereo unspecified)	-1%	18%	-9%	7.1µM*	-5%	17%
COc1ccc(COc2cc(-c3cccc(OC)c3)nc3ccc(NC(=O)c4ccc(OC)cc4)cc23)cc1	-6%	14%	-28%	?	10%	15%
Cc1ccc2nc(C3CCCN(C(=S)Nc4cccc(C)c4C)C3)[nH]c2c1 (stereo unspecified)	6%	16%[57.1 µM]	11µM*	?	5%	-8%
CCc1ccc(-c2nn(CC(=O)NC3CCCCC3)c3c2cnc2ccc(OC)cc23)cc1	-10%	31%[57.1 µM]	-6%	8%	8%[57.1 µM]	.
C[C@@H]1CN([C@H](C)CO)C(=O)c2cc(NC(=O)Nc3ccc(C(F)(F)F)cc3)ccc2O[C@H]1CN(C)S(=O)(=O)c1ccc(Cl)cc1	-13%	13%	-28%	3.2µM*	2%	-3%
Cc1ccc2[nH]c(=O)c3cc(C(=O)N(C)C4CCCCC4)sc3c2c1	4%	32%	-3%	27%	10%	-2%
CCOc1ccc(C(=O)N2CCCC(c3nc(-c4ccc(C)o4)no3)C2)cc1 (stereo unspecified)	7%	15%	-6%	11µM*	2%	15%
